Experimental findings from ChEMBL document CHEMBL1961873, “Compounds: GSK PKIS; Assays: Nanosyn kinase panel” (2012) are described below.

As usually defined, the inhibition is the relative decrease from the control value, in per cent.

Assay [1] addresses Sphingosine kinase 1 (Homo sapiens) (UniProt Q9NYA1). Conditions: at 1 µM.
Assay [2] has as its target T1, Sphingosine kinase 2 (Homo sapiens) (UniProt Q9NRA0).
T1 sequence (whole entry): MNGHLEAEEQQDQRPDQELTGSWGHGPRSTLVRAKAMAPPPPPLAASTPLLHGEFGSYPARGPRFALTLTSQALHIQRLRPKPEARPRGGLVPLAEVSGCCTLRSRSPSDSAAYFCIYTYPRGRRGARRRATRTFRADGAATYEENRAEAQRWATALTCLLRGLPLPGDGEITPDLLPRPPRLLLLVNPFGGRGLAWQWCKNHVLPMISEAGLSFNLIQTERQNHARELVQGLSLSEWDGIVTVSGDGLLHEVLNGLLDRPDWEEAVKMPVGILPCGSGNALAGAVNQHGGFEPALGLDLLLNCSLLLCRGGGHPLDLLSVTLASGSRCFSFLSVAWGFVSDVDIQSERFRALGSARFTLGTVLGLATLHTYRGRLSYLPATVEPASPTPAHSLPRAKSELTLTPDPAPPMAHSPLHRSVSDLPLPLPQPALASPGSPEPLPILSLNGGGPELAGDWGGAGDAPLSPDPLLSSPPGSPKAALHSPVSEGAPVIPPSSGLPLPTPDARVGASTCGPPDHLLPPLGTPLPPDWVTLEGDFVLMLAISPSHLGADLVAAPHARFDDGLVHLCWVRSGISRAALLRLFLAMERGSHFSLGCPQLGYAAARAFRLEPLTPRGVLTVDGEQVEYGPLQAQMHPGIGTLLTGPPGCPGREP
To be noted: at 0.1 µM.

Assay [3] deals with T1, Sphingosine kinase 2 (Homo sapiens). To be noted: at 1 µM.
The target in assay [4] is Casein kinase II subunit alpha (Homo sapiens) (UniProt P68400). To be noted: at 0.1 µM.
Assay [5] shares this target. Conditions: at 1 µM.
Assay [6] deals with T2, Inhibitor of nuclear factor kappa-B kinase subunit alpha (Homo sapiens) (UniProt O15111).
T2 sequence (whole entry): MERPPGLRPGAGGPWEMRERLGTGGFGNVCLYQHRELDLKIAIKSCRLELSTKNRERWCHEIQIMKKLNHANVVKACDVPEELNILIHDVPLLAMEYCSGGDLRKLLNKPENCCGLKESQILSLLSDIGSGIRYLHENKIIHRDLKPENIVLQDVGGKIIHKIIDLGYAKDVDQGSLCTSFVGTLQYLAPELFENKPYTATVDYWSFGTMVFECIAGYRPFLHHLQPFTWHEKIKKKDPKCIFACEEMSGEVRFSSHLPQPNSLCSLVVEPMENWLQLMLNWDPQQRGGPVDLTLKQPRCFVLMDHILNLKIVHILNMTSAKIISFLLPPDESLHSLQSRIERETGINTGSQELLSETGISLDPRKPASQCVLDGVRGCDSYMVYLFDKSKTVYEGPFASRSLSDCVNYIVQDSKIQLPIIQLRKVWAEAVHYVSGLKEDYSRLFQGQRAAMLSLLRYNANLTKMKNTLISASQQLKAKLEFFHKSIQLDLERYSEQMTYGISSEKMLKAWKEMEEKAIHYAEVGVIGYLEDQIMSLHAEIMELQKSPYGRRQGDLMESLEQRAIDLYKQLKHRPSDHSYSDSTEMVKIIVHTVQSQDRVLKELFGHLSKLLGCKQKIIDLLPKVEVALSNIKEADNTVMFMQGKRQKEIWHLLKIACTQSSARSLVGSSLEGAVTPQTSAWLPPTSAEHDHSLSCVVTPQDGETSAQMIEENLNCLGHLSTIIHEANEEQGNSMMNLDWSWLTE
Conditions: at 0.1 µM.

The target of assay [7] is T2, Inhibitor of nuclear factor kappa-B kinase subunit alpha (Homo sapiens). To be noted: at 1 µM.
In assay [8] the target is T3, Inhibitor of nuclear factor kappa-B kinase subunit beta (Homo sapiens) (UniProt O14920).
T3 sequence (whole entry): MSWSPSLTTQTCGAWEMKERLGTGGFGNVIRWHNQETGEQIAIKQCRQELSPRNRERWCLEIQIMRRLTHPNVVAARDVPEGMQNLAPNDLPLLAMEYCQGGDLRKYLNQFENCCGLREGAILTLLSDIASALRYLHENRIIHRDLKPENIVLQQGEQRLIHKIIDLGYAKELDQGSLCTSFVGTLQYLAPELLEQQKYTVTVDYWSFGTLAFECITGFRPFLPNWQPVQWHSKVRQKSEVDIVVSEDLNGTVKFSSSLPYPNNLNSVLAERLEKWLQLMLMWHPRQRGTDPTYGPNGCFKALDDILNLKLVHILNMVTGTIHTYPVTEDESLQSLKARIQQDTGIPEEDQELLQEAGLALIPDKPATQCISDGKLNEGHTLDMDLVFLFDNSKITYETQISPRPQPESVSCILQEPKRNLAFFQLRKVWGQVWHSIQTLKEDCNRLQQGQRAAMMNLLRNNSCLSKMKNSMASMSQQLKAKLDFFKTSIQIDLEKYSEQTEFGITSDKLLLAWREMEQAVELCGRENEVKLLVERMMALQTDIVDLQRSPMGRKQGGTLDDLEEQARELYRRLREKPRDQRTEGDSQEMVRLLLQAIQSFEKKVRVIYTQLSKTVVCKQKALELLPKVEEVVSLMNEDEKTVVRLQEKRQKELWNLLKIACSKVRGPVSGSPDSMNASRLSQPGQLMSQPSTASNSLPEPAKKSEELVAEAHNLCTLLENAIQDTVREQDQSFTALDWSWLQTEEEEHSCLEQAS
To be noted: at 0.1 µM.

In assay [9] the target is T3, Inhibitor of nuclear factor kappa-B kinase subunit beta (Homo sapiens). Conditions: at 1 µM.
Assay [10] has as its target T4, Inhibitor of nuclear factor kappa-B kinase subunit epsilon (Homo sapiens) (UniProt Q14164).
T4 sequence (whole entry): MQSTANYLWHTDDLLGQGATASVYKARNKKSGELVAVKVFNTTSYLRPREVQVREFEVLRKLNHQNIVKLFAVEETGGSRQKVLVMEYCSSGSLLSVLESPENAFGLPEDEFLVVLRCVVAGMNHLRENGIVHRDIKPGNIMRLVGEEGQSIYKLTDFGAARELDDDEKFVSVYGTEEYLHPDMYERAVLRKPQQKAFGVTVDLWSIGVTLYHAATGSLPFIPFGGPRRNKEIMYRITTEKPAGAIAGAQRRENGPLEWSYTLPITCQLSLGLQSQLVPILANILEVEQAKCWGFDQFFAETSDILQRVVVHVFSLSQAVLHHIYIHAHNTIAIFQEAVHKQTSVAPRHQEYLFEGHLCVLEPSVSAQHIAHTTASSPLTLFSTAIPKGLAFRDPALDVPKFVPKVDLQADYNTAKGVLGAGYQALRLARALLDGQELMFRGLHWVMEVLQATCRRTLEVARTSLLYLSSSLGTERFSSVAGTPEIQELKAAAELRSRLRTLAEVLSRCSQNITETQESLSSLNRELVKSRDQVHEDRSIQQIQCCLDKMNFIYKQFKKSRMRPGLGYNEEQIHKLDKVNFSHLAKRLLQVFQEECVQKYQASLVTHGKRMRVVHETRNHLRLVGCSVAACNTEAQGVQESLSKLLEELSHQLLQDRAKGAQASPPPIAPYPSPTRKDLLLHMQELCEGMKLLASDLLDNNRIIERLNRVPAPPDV
Conditions: at 0.1 µM.

Assay [11] addresses T4, Inhibitor of nuclear factor kappa-B kinase subunit epsilon (Homo sapiens). To be noted: at 1 µM.
In assay [12] the target is T5, Serine/threonine-protein kinase Nek1 (Homo sapiens) (UniProt Q96PY6).
T5 sequence (whole entry): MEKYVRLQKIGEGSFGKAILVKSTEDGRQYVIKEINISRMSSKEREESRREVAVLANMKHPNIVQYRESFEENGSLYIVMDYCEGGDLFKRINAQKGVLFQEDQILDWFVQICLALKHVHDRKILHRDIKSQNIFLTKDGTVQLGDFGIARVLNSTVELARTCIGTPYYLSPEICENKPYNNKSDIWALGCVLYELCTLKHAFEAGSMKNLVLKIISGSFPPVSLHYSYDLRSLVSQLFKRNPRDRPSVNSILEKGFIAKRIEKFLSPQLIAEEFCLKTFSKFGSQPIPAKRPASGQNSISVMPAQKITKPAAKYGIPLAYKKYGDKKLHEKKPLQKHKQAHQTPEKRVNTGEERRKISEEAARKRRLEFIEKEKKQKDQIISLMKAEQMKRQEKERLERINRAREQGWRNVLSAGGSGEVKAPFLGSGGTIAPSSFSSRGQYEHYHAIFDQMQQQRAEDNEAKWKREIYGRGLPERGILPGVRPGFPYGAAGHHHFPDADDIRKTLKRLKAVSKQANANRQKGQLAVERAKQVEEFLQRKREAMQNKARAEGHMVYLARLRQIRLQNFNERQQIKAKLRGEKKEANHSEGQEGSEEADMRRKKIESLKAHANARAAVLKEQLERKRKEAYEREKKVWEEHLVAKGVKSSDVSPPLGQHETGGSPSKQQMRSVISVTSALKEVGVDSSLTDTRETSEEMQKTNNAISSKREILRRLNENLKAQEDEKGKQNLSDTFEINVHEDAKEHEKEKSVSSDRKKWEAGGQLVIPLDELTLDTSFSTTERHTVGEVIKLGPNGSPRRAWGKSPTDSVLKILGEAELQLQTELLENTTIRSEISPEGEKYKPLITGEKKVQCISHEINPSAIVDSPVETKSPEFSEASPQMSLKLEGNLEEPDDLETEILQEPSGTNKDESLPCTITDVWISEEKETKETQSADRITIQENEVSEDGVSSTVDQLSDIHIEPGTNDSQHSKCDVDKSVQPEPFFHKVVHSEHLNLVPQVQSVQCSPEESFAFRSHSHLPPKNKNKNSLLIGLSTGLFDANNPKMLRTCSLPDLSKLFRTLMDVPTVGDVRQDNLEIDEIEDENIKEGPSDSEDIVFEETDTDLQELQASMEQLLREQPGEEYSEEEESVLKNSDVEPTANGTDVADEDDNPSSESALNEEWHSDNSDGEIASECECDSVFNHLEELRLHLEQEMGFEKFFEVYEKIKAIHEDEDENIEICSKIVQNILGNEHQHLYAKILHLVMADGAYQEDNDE
To be noted: at 0.1 µM.

Assay [13] addresses T5, Serine/threonine-protein kinase Nek1 (Homo sapiens). Conditions: at 1 µM.
Assay [14] addresses T6, Serine/threonine-protein kinase Nek2 (Homo sapiens) (UniProt P51955).
T6 sequence (whole entry): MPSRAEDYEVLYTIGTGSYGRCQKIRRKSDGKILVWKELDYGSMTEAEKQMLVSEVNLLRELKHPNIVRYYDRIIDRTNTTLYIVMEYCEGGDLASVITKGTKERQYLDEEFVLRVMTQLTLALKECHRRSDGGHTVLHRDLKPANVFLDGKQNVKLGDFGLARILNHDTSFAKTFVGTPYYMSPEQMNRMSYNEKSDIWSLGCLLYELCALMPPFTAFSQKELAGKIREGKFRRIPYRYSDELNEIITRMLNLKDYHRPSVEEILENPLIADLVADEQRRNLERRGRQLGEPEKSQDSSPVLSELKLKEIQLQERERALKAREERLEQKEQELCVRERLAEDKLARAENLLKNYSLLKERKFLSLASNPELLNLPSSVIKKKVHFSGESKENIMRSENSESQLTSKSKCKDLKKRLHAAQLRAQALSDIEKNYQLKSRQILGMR
Conditions: at 0.1 µM.

Assay [15] has as its target T6, Serine/threonine-protein kinase Nek2 (Homo sapiens). To be noted: at 1 µM.
Assay [16] has as its target Serine/threonine-protein kinase Nek6 (Homo sapiens) (UniProt Q9HC98). To be noted: at 0.1 µM.
Assay [17] has the same target. To be noted: at 1 µM.
For assay [18], the target named is Serine/threonine-protein kinase Nek7 (Homo sapiens) (UniProt Q8TDX7). Conditions: at 0.1 µM.
Assay [19] shares this target. Conditions: at 1 µM.
Assay [20] addresses T7, Serine/threonine-protein kinase Nek9 (Homo sapiens) (UniProt Q8TD19).
T7 sequence (whole entry): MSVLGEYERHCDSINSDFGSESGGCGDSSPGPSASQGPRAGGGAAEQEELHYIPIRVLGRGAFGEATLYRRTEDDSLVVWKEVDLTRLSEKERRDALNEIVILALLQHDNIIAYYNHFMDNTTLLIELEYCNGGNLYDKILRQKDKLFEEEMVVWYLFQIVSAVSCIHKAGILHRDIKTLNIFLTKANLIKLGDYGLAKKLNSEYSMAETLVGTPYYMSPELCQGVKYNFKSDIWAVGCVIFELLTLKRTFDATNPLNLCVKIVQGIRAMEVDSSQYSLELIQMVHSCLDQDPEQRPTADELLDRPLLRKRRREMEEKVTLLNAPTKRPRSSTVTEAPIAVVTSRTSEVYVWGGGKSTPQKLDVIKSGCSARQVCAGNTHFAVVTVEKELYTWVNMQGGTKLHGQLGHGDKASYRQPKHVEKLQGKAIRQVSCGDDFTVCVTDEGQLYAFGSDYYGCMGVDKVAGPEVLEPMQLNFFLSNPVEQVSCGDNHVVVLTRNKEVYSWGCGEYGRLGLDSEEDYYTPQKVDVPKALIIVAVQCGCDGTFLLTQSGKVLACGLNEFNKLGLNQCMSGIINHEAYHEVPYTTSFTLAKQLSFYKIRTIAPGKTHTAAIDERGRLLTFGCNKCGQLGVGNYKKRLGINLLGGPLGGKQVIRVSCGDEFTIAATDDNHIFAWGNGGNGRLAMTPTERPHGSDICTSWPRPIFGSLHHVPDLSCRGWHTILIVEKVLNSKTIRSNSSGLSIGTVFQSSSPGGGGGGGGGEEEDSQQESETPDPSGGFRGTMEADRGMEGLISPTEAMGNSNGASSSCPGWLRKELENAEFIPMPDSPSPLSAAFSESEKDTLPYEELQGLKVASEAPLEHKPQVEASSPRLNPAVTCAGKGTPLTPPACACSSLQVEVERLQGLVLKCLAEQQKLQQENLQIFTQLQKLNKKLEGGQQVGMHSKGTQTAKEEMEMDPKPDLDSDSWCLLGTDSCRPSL
Conditions: at 0.1 µM.

Sequence of Casein kinase II subunit alpha (Homo sapiens) (P68400 whole entry, looked up): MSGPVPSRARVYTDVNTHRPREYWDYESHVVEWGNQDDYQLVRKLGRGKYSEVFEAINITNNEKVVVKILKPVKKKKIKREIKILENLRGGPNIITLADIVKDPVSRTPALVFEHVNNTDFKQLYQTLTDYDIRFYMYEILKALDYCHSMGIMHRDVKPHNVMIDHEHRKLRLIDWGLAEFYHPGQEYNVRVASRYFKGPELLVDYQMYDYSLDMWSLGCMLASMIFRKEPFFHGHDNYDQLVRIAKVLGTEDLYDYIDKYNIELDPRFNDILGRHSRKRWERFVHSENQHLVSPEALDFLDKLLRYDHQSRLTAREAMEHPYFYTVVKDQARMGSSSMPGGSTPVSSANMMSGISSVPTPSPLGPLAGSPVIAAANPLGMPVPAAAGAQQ
Sequence of Serine/threonine-protein kinase Nek7 (Homo sapiens) (Q8TDX7 whole entry, looked up): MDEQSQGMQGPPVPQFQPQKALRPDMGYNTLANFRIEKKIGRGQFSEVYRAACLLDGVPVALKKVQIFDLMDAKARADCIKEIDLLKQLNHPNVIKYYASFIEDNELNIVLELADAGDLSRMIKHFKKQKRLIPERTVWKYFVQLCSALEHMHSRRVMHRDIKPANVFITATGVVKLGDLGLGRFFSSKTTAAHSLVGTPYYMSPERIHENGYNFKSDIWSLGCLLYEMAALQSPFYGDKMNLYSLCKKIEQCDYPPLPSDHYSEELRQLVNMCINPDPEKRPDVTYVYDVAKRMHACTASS
Sequence of Serine/threonine-protein kinase Nek6 (Homo sapiens) (Q9HC98 whole entry): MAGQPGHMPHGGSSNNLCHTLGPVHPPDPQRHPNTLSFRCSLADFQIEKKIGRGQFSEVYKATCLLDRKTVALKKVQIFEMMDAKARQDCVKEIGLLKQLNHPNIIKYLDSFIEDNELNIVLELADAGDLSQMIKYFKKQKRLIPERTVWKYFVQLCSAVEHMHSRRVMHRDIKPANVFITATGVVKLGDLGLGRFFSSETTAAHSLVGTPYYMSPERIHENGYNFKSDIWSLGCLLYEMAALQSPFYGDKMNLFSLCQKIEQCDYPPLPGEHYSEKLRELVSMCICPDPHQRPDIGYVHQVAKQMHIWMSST
Sequence of Sphingosine kinase 1 (Homo sapiens) (Q9NYA1 whole entry): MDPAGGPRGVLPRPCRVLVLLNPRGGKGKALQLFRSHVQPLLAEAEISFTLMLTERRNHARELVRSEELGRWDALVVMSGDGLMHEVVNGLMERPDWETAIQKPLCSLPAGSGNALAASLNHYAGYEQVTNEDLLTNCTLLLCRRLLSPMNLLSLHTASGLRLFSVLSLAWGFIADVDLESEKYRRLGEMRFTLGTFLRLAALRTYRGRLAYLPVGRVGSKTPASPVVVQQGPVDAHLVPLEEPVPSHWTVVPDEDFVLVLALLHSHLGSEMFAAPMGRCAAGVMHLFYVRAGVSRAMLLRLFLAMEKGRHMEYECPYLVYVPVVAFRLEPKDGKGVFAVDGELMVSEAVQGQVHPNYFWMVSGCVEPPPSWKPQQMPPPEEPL

`Cc1cc(O)cc(C)c1/C=C/c1cncc(C(N)=O)c1`: the inhibition in assay [1] is -2.84%; in [2] it was 0.32%; in [3], 0.47%; in [4], 2%; in assay [5], 1.41%; in assay [6] it was 7.66%. Besides, the inhibition in [7] is 1.26%; in assay [8], 1.7%; in [9] it was 1.13%; in assay [10], 1.74%; in assay [11], 91.3%; in assay [12] it was 1.8%. Besides, the inhibition in assay [13] amounted to 2.95%; in assay [14], 3.02%; in assay [15] it was 1.69%; in assay [16], 3.18%; in assay [17] it was 1.92%; in assay [18], 4.15%. Also, the inhibition in assay [19] stood at 3.89%; in assay [20] it was 5.2%.
